RN4220 kill – growth inhibition of S. aureus RN4220, primary screen, OD600 | 16 h | inhibition, % (test concentration not listed) | 330,000 compounds, 0.33% hits; in the data active means inhibition above about 85%;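 further: plate controls were untreated cells for no effect and reference antibiotic for full effect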
Mtb betalactam – beta-lactam sensitization of Mtb H37Rv, H37Rv | AID 434955, 2010 | inhibition, % at 25 µM | M. tuberculosis H37Rv growth with meropenem, percent inhibition | 330,000 compounds, 0.27% hits; call rule not given here;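 further: growth measured after seven days incubation then overnight dye step; 0% = bacteria only wells and 100% = bacteria with antibiotic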
PfHsp40 rescue – rescue of yeast from PfHsp40 toxicity, primary screen, S. cerevisiae, ATP luminescence | S. cerevisiae expressing PfHsp40, growth rescue | growth rescue, % at 12.5 µM | 340,000 compounds, 0.68% hits; in the data active means growth rescue above about 28%, passing the limit was not always enough;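 further: yeast W303a lacking pdr1 and pdr3 grown in galactose medium; growth measured after three days at 30 °C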
ugtP null kill – growth inhibition of ugtP-null S. aureus, primary screen, RN4220 ugtP deletion, OD600; 16 h; 330,000 compounds, 0.54% hits; growth inhibition, % (test concentration not listed); in the data active means growth inhibition above about 68%;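 further: plate controls were untreated wells for no effect and antibiotic for full effect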
BH1578 lux ind – inducers of Vibrio cholerae quorum light production without autoinducers, primary screen, BH1578 luxS cqsA deficient, single point; 350,000 compounds, 0.16% hits; activation, % at 18.7 µM; V. cholerae BH1578 lux reporter, luminescence, 6 h; in the data active means activation mostly above about 9.7%, no sharp cut-off
An asterisk follows results filed as active; i = inactive; · = not tested or not shown; + = active, no number; ! = repeats disagree. Rows were chosen to be rich in hits. Some 1.2% of all compounds tested hit in one or more screens of this group.

SMILES | RN4220 kill | Mtb betalactam | PfHsp40 rescue | ugtP null kill | BH1578 lux ind
Fc1ccc(CCNC(=S)Nc2ccc(F)c(Cl)c2)cc1 | -2 | 86 | 113* | -22 | 0
COc1ccc(-c2c(-c3ccccc3OC)sc3ccccc23)cc1 | -10 | 1 | -2 | 87* | i
O=[N+]([O-])c1ccc(O)c(C=NNc2nn[nH]n2)c1 | 95* | · | · | 87* | ·
COC1C=CO[C@@]2(C)Oc3c(C)c(O)c4c(O)c(c(C=NN5CCN(C)CC5)c(O)c4c3C2=O)NC(=O)C(C)=CC=CC(C)C(O)C(C)C(O)C(C)C(OC(C)=O)C1C (stereo partly specified) | 98* | · | · | 97* | ·
CCCn1c(O)c(N=N)c2ccccc21 | 10 | -5 | 1 | 11 | +
O=C1CC(N2CCN(c3ccc(F)cc3)CC2)C(=O)N1Cc1cccs1 (stereo unspecified) | 1 | -5 | 0 | -3 | i
CCCCCCCCCC(=O)NNC(=O)c1c(O)c2ccccc2n(CC)c1=O | 97* | 1 | 0 | 101* | 0
O=C(NN=Cc1cc([N+](=O)[O-])ccc1O)Nc1ccccc1 | 91* | · | · | 71 | ·
CCCCCCCN(C(=O)CCl)c1cccc(C)c1 | 25 | 54 | 0 | 87* | 0
CCCCCC(=O)NNC(=O)c1c(O)c2ccccc2n(CC)c1=O | 24 | -6 | 20 | -7 | -1
COC(=O)[C@@]12CCCCN1C(c1ccc(-c3cccc(Cl)c3)cc1)C1C(=O)N(C)C(=O)C12 (stereo partly specified) | -6 | · | · | -3 | ·
CCN(c1ccccc1)S(=O)(=O)c1ccc(C(=O)Nc2nnc(CSC)o2)cc1 | 24 | 48 | 40* | 15 | 0
Cc1ccc(S(=O)(=O)N2[C@@H](c3ccc(C(C)(C)C)cc3)C(C(=O)O)=CC[C@H]2c2ccc(C(C)C)cc2)cc1 | 97* | 2 | 1 | 88* | i
C[C@@]12CCCC(O1)C(C(O)c1ccccc1)O2 (stereo partly specified) | 5 | · | · | -1 | ·
O=Nc1c(O)n(Cc2cccc(C(F)(F)F)c2)c2ccccc12 | 2 | -5 | 0 | -23 | 1
CCOC(=O)C1C2COc3ccccc3C2N2C(=O)N(c3ccc(OC)cc3)C(=O)[C@@]12C (stereo partly specified) | 7 | · | · | -2 | ·
Cc1cccc(NC(=S)NC(C)CCc2ccccc2)c1 (stereo unspecified) | -2 | -4 | 96* | 20 | -3
CC(=NOCC(=O)OCC(=O)N(C)c1ccccc1)c1ccc2c(c1)OCO2 | 3 | · | · | 8 | ·
COC(=O)c1ccc(C=NOCC(=O)NCc2ccc(F)cc2)cc1 | 9 | · | · | 3 | ·
CNC(=O)c1sc(N2N=C3/C(=C/c4ccccc4)CCCC3C2c2ccccc2)nc1C (stereo unspecified) | -5 | 83 | 0 | -19 | 12*
Cc1ccc(NC(=O)C(OC(=O)c2ccc(NC(N)=O)cc2)c2ccccc2)cc1Cl (stereo unspecified) | 101* | 10 | 5 | 100* | -1
Cn1c(SCC(=O)NNC(=O)c2ccccc2O)nnc1-c1ccccc1 | 3 | 9 | 106* | 4 | 0
FC(F)(F)c1nc(SCc2ccc(Cl)cc2Cl)n[nH]1 | 81 | -3 | 299* | 83* | -1
CC(=NS(=O)(=O)c1ccc(C)cc1)N1CCCCC1 | 4 | · | · | 2 | ·
COc1ccccc1OCCOc1ccc(C=Nn2cnnc2)cc1 | 5 | · | · | 4 | ·
SMILES | RN4220 kill | Mtb betalactam | PfHsp40 rescue | ugtP null kill | BH1578 lux ind
Fc1ccccc1C=Nn1c(COc2ccccc2)n[nH]c1=S | 7 | · | · | 6 | ·
COc1cccc(N2C(CC(=O)O)c3ccc(C=CC(=O)O)cc3S2(=O)=O)c1 (stereo unspecified) | 8 | · | · | -3 | ·
Cc1ccc(S(=O)(=O)N2[C@@H](c3ccc(Cl)cc3)C(C(=O)O)=CC[C@H]2c2ccc(Cl)c(Cl)c2)cc1 | · | -5 | 304* | · | -1
BrC(C=NNc1nc(N2CCOCC2)nc(N2CCOCC2)n1)=Cc1ccccc1 | 3 | · | · | -19 | ·
CCc1ccc(NC(=O)CSc2ccc(-c3ccccn3)nn2)cc1 | 4 | 100 | 305* | 18 | 0
N#CCCn1cc(C=NNC(=O)c2ccncc2)c(-c2ccc(F)cc2)n1 | 2 | · | · | 5 | ·
C[C@H]1[C@H](OC(=O)CCC(=O)NCc2ccc(C(=O)O)cc2)O[C@@H]2O[C@@]3(C)CC[C@H]4[C@H](C)CC[C@@H]1C24OO3 | · | 4 | 188* | · | 0
COc1cc(NC(=O)C2CCCN(c3ncnc4c3nc3n4CCCCC3)C2)cc(OC)c1OC (stereo unspecified) | 8 | 2 | 44* | 3 | 0
